CYP2C19 inhib: inhibitors of human CYP2C19 | P33261 | CYP2C19 Supersomes, luciferin-H EGE luminescence, 30 min | inhibition, % at 5 µM | 21% of 96,000 active | AID 778;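 active = CYP2C19 inhibition above a set limit at 5 µM in the primary screen, cut at about 50% in these data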;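 also: plate controls were negative control wells for no effect and 2.5 mM tranylcypromine positive control for full effect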
Plk1 PBD FP: inhibitors of human Plk1 polo box domain binding; 0.13% of 97,000 active; P53350; Plk1 PBD phosphopeptide binding, fluorescence polarization; inhibition, %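 (tested at about 20 µM)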; AID 693; in the data active = inhibition above about 34%, passing the limit was not always enough
CYP2C9 inhib: human CYP2C9 inhibition. AID 777. P11712. 20% of 96,000 active. CYP2C9 Supersomes, luciferin-H conversion, luminescence. inhibition, % at 5 µM;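 active = blocking of liver enzyme CYP2C9 beyond about 50% at 5 µM, limit read from the data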
Target sequence (P11712 whole entry, looked up): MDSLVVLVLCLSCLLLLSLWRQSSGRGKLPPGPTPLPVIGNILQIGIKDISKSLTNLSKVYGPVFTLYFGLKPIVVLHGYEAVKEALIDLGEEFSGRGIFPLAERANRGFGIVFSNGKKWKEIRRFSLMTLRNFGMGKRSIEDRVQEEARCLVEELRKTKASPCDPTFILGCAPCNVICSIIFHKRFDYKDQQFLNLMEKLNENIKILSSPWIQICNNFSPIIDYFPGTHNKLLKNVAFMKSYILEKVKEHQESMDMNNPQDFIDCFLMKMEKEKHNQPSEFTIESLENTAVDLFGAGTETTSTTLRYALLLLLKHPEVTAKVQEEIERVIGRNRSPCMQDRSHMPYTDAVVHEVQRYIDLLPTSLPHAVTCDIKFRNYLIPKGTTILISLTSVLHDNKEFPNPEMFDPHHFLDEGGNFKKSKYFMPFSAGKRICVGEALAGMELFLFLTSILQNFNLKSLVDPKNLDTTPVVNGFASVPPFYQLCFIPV
CYP2C9 act: activators of human CYP2C9; AID 1024; 1.4% of 96,000 active; recombinant CYP2C9, luciferin-H conversion, luminescence; active compounds read high; factor 1 = untreated enzyme, 0 = blocked; activation factor at 5 µM;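 active = activation factor of 2 or more for CYP2C9 at a 5 µM dose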;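 also: 0 = sulfaphenazole-blocked wells and 1 = vehicle-only wells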
CYP2C19 activ: cytochrome P450 2C19 (human) activation. P33261. 96,000 tested, under 10 active. recombinant CYP2C19, luciferin-H EGE luminescence; active compounds read high; 0 = fully inhibited enzyme, 1 = untreated enzyme. AID 1025. activation factor at 5 µM;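 active = activation factor of at least 2 at 5 µM in the primary screen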;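 also: 0 = wells with 2.5 mM tranylcypromine and 1 = vehicle-only wells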
PLK1 kinase inh: PLK1 (human) kinase inhibition. P53350. recombinant PLK1 kinase, TR-FRET peptide phosphorylation. inhibition, % at 10 µM. 0.53% of 97,000 active. AID 619;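 active = inhibition of 50% or more in the single-concentration screen; inactive = inhibition below 50%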;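 also: 0% = DMSO max control and 100% = H-89 dihydrochloride min control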
An asterisk follows results filed as active. In the library only some 28% were active in any assay of this set; here they are far more common.

For O=C(Cc1cc(=O)[nH]c(=O)[nH]1)N1CCC(Cc2ccccc2)CC1 the results were Plk1 PBD FP -5 and PLK1 kinase inh 0.
`COc1ccc(C(=O)Oc2cccnc2)cc1` gave CYP2C19 inhib 33, Plk1 PBD FP -5, CYP2C9 inhib 18, CYP2C9 act 0.8, CYP2C19 activ 0.7 and PLK1 kinase inh -1.
`COc1ccc(CCNC(=S)Nc2cccc(C)c2)cc1` gave CYP2C19 inhib 65*, Plk1 PBD FP 11, CYP2C9 inhib 33, CYP2C9 act 0.7, CYP2C19 activ 0.4 and PLK1 kinase inh 2.
`Cc1ccc(NC(=O)C2CCCN2S(=O)(=O)c2ccc3c(c2)CCC(=O)N3)cc1Cl` (stereo not given) gave CYP2C19 inhib 60*, Plk1 PBD FP -22, CYP2C9 inhib 89*, CYP2C9 act 0.1, CYP2C19 activ 0.4 and PLK1 kinase inh 67*.
Screening O=S(=O)(c1cccc(C(F)(F)F)c1)N(CCCN1CCOCC1)Cc1cccs1 returned CYP2C19 inhib 64*, Plk1 PBD FP 6, CYP2C9 inhib 21, CYP2C9 act 0.8, CYP2C19 activ 0.4 and PLK1 kinase inh -10.
`Cn1cc(C(=O)c2ccc(Cl)cc2Cl)cc1C(=O)N/N=C(\N)COc1ccc(Cl)cc1Cl` gave CYP2C19 inhib 37, Plk1 PBD FP 6, CYP2C9 inhib 86*, CYP2C9 act 0.1, CYP2C19 activ 0.6 and PLK1 kinase inh -2.
`O=C(NCc1ccc2c(c1)OCO2)C1CCN(S(=O)(=O)c2cccc3nsnc23)CC1` gave CYP2C19 inhib 1, Plk1 PBD FP 2, CYP2C9 inhib -9, CYP2C9 act 1.1, CYP2C19 activ 1 and PLK1 kinase inh 0.
Cc1ccc(NC(=S)NCCC(c2ccccc2)c2ccccc2)c(C)c1 was read as CYP2C19 inhib 61*, Plk1 PBD FP 2, CYP2C9 inhib 59*, CYP2C9 act 0.4, CYP2C19 activ 0.4 and PLK1 kinase inh -14.
Screening C/C=C/c1ccc(OCCCNC2CCCC2)c(OC)c1 returned CYP2C19 inhib 6, Plk1 PBD FP -3, CYP2C9 inhib -7, CYP2C9 act 1.1, CYP2C19 activ 0.9 and PLK1 kinase inh -15.
`CN(C)S(=O)(=O)c1ccc(C(=O)N2CCN=C2SCc2cccnc2)cc1` gave CYP2C19 inhib -9, Plk1 PBD FP 7, CYP2C9 inhib -3, CYP2C9 act 1, CYP2C19 activ 1.1 and PLK1 kinase inh -12.
For COc1cccc(C(=O)N/N=C/c2ccc(OC3CSC3)cc2)c1 the results were CYP2C19 inhib 8, Plk1 PBD FP -23, CYP2C9 inhib 18, CYP2C9 act 0.8, CYP2C19 activ 0.9 and PLK1 kinase inh -17.
Screening CCOc1cccc(-c2nn3c(-c4ccco4)nnc3s2)c1 returned CYP2C19 inhib 14, Plk1 PBD FP 11, CYP2C9 inhib 6, CYP2C9 act 0.9, CYP2C19 activ 0.9 and PLK1 kinase inh 0.
Screening COc1ccc(-c2nc(SCC(=O)Nc3cc(C)on3)n[nH]2)cc1 returned CYP2C19 inhib 22, Plk1 PBD FP 6, CYP2C9 inhib 89*, CYP2C9 act 0.1, CYP2C19 activ 0.8 and PLK1 kinase inh 1.
Screening COC(=O)CC1Oc2ccc(C)cc2NC1=O (stereo not given) returned CYP2C19 inhib 25, Plk1 PBD FP 14, CYP2C9 inhib 13, CYP2C9 act 0.9, CYP2C19 activ 0.8 and PLK1 kinase inh -5.
`COc1ccc(Cl)cc1-n1c(C)cc(C(=O)O)c1C` gave CYP2C19 inhib 10, CYP2C9 inhib 0, CYP2C9 act 1 and CYP2C19 activ 0.9.
For Cc1ccc(NCCC(=O)c2cccs2)cc1Cl the results were CYP2C19 inhib -2, Plk1 PBD FP -8, CYP2C9 inhib -3, CYP2C9 act 1, CYP2C19 activ 1 and PLK1 kinase inh -3.
Screening O=C(CN(Cc1ccccc1)S(=O)(=O)c1ccc2c(c1)OCCO2)N/N=C/c1ccc(F)cc1 returned CYP2C19 inhib 30, Plk1 PBD FP 26, CYP2C9 inhib 36, CYP2C9 act 0.6, CYP2C19 activ 0.7 and PLK1 kinase inh 1.
`CSc1ccc(-c2c(C#N)c(N)nc3c2CCCC3)cc1` gave CYP2C19 inhib 14, Plk1 PBD FP -4, CYP2C9 inhib -6, CYP2C9 act 1.1, CYP2C19 activ 0.9 and PLK1 kinase inh -51.
Screening CCOc1cccc(CN2CCN(c3cccc(C(F)(F)F)c3)CC2)c1O returned CYP2C19 inhib 93*, Plk1 PBD FP 4, CYP2C9 inhib 65*, CYP2C9 act 0.4, CYP2C19 activ 0.1 and PLK1 kinase inh -9.
Screening O=C(c1cccc(OC(F)F)c1)N1CCN(c2ncccn2)CC1 returned CYP2C19 inhib 48, Plk1 PBD FP -16, CYP2C9 inhib 68*, CYP2C9 act 0.3, CYP2C19 activ 0.5 and PLK1 kinase inh 3.
O=S1(=O)C=C(Sc2nc3cc(Cl)ccc3o2)c2ccccc21 was read as CYP2C19 inhib 66*, Plk1 PBD FP -9, CYP2C9 inhib 6, CYP2C9 act 0.9, CYP2C19 activ 0.3 and PLK1 kinase inh -9.
Screening CSc1ccc(C2C(C#N)=C(N)Oc3c2ccc(=O)c2c(C)oc(C)c32)cc1 (stereo not given) returned CYP2C19 inhib 17, Plk1 PBD FP -46, CYP2C9 inhib 59*, CYP2C9 act 0.4, CYP2C19 activ 0.8 and PLK1 kinase inh 0.
`CCOC(=O)c1nn(-c2ccc(C)cc2)c(C)c1C(C)=O` gave CYP2C19 inhib 88*, Plk1 PBD FP 0, CYP2C9 inhib 1, CYP2C9 act 1, CYP2C19 activ 0.1 and PLK1 kinase inh -23.
Screening Cc1cc(Nc2ccccc2F)n2ncnc2n1 returned CYP2C19 inhib -3, CYP2C9 inhib 4, CYP2C9 act 1 and CYP2C19 activ 1.
For CCc1nc2ccccc2c(C(=O)OC2CCOC2=O)c1C (stereo not given) the results were CYP2C19 inhib 52*, Plk1 PBD FP -13, CYP2C9 inhib -5, CYP2C9 act 1.1, CYP2C19 activ 0.5 and PLK1 kinase inh 1.
CCOC(=O)N1CCN(C(=O)Nc2ccc(Cl)cc2Cl)CC1 was read as CYP2C19 inhib 44, Plk1 PBD FP -26, CYP2C9 inhib 2, CYP2C9 act 1, CYP2C19 activ 0.6 and PLK1 kinase inh -11.
CCC(=O)c1ccc(OCC(=O)Nc2nn3cnnc3s2)cc1 was read as CYP2C19 inhib 29, Plk1 PBD FP -10, CYP2C9 inhib 84*, CYP2C9 act 0.2, CYP2C19 activ 0.7 and PLK1 kinase inh -3.
Screening CCn1c(SC(=O)NC2CCCCC2)nnc1-c1cccs1 returned CYP2C19 inhib 53*, Plk1 PBD FP -22, CYP2C9 inhib 25, CYP2C9 act 0.8, CYP2C19 activ 0.5 and PLK1 kinase inh 0.
For c1csc(-c2nc3nc4ccccc4nc3n2Cc2ccc3c(c2)OCO3)c1 the results were CYP2C19 inhib 90*, Plk1 PBD FP -4, CYP2C9 inhib 96*, CYP2C9 act 0, CYP2C19 activ 0.1 and PLK1 kinase inh -8.

Screens as filed in PubChem BioAssay.
